From PubChem BioAssay (Tox21)
Records with an inconclusive call do not appear. A call without a number means that no potency is given here. A structure can be active in one record and inactive in another. Active and inactive are the calls of the source. Unless noted, the call rests on the fitted dose curve; in most records, active means well fitted curve in the direction sought with a large enough effect in the repeat runs; inconclusive means weak or mixed curves; inactive means no such curve, though single readings can be large; an effect the other way counts as inactive or inconclusive.

Assays:
[1] = qHTS assay to identify aromatase inhibitors - cell viability counter screen (AID 743084);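 further: cells stimulated with testosterone during compound exposure; nearly all actives have a fitted effect of over 55% in size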; further: potency means the concentration at half of the fitted maximal effect
[2] = target: Aryl hydrocarbon receptor (Homo sapiens) (UniProt P35869); test: qHTS assay to identify small molecule that activate the aryl hydrocarbon receptor (AhR) signaling pathway (AID 743085); further: nearly all actives have a fitted effect of over 15% in size; further: potency means the concentration at half of the fitted maximal effect;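 on activation: HG2L7.5c1 human HepG2 liver cells with stably integrated DRE-driven firefly reporter; series mostly up to about 70 µM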
In short: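 Luminescence (ONE-Glo) from a dioxin-responsive-element luciferase reporter in HG2L7.5c1 HepG2 cells after 24 hr compound exposure at 37C; viability measured by CellTiter-Fluor fluorescence beforehand.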

[3] = qHTS assay to identify small molecule antagonists of the peroxisome proliferator-activated receptor gamma (PPARg) signaling pathway - cell viability counter screen (AID 743194); further: nearly all actives have a fitted effect of over 55% in size; further: potency means the concentration at half of the fitted maximal effect
In short: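 PPARg-UAS-bla HEK293H cells were plated, rested 5 h at 37 C, then treated with compounds plus rosiglitazone (50 nM final) for 17 h at 37 C; viability was then read by CellTiter-Glo luminescence after 30 min at room temperature.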

[4] = qHTS assay for small molecule agonists of the antioxidant response element (ARE) signaling pathway - cell viability counter screen (AID 743203; calls by dose curve; further: nearly all actives have a fitted effect of over 55% in size; further: potency means the concentration at half of the fitted maximal effect)
In short: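 Cells (ARE-bla HepG2, 2,000/well) receive DMSO-dissolved compounds after a 5 hrs rest. Plates incubate 16 hrs at 37C/5% CO2. CellTiter-Glo luminescence is then recorded after 30 min at room temperature.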

[5] = qHTS assay for small molecule activators of the heat shock response signaling pathway - cell viability counter screen (AID 743209); further: nearly all actives have a fitted effect of over 50% in size; further: potency means the concentration at half of the fitted maximal effect
In short: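 Quantitative HTS format, Tox21 10K library. HeLa cells carrying an HSE-driven beta-lactamase reporter were treated 5 h at 37 C, then assessed for viability by CellTiter-Glo luminescence.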

[6] = qHTS assay to identify small molecule agonists of the peroxisome proliferator-activated receptor delta (PPARd) signaling pathway - cell viability counter screen (AID 743211); further: nearly all actives have a fitted effect of over 55% in size; further: potency means the concentration at half of the fitted maximal effect
In short: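 Viability was measured as CellTiter-Glo luminescence (30 min, room temperature) in the same wells as the beta-lactamase readout. GeneBLAzer PPARd UAS-bla HEK293H cells received compound after 5 h plating and were incubated 17 h at 37 C.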

[7] = target: Peroxisome proliferator-activated receptor delta (Homo sapiens) (UniProt Q03181); test: qHTS assay to identify small molecule agonists of the peroxisome proliferator-activated receptor delta (PPARd) signaling pathway (AID 743212; calls by dose curve)
In short: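 GeneBLAzer PPARd UAS-bla HEK293H cells (beta-lactamase reporter under UAS control), plated and rested 5 h at 37 C, then exposed to compounds in DMSO at 37 C; LiveBLAzer B/G FRET substrate added, 2 h room temperature, fluorescence read.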

[8] = qHTS assay to identify small molecule antagonists of the peroxisome proliferator-activated receptor delta (PPARd) signaling pathway - cell viability counter screen (AID 743213); further: nearly all actives have a fitted effect of over 50% in size; further: potency means the concentration at half of the fitted maximal effect
In short: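 CellTiter-Glo was added to PPARd-bla HEK293H wells following 17 h compound treatment in the presence of 300 nM L165041. Luminescence was recorded after 30 min at room temperature.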

[9] = qHTS assay to identify small molecule that activate the aryl hydrocarbon receptor (AhR) signaling pathway - cell viability counter screen (AID 743086); further: nearly all actives have a fitted effect of over 45% in size; further: potency means the concentration at half of the fitted maximal effect
In short: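 HepG2-AhR-luc (HG2L7.5c1) cells, 4000/well, were preincubated 5 h at 37C, exposed to compound in qHTS format for 24 hr at 37C, then given CellTiter-Fluor for 30 min; viability was read as fluorescence in the reporter wells.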

[10] = target: Peroxisome proliferator-activated receptor gamma (Homo sapiens) (UniProt P37231); test: qHTS assay to identify small molecule agonists of the peroxisome proliferator-activated receptor gamma (PPARg) signaling pathway (AID 743094; active means well fitted activation curve with a large enough effect in the signal ratio in the repeat runs, not every such curve was filed as active; the % refers to the signal ratio)
In short: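 Stably transfected HEK293H cells (GeneBLAzer PPARg UAS-bla) were incubated with test substances for 17 h at 37C after a 5 h pre-incubation; beta-lactamase activity was then detected by FRET substrate fluorescence.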

[11] = target: Peroxisome proliferator-activated receptor gamma (Homo sapiens) (UniProt P37231); test: qHTS assay to identify small molecule antagonists of the peroxisome proliferator-activated receptor gamma (PPARg) signaling pathway (AID 743191; calls by dose curve; further: series mostly up to about 63 µM; nearly all actives have a fitted effect of over 30% in size)
In short: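 GeneBLAzer PPARg UAS-bla HEK293H cells carrying a UAS-driven beta-lactamase reporter were plated at 3000 cells/well, preincubated 5 h at 37C, then given compound for 17 h at 37C; LiveBLAzer B/G FRET substrate was read after 1 h at room temperature.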

[12] = qHTS assay for small molecule agonists of the antioxidant response element (ARE) signaling pathway (AID 743202; active means well fitted activation curve with a large enough effect in the signal ratio in the repeat runs, not every such curve was filed as active; the % refers to the signal ratio)
In short: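 Read-out: LiveBLAzer B/G FRET substrate fluorescence after 2 h at room temperature, following 16 h compound treatment at 37 C of HepG2 cells carrying an ARE-driven beta-lactamase reporter.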

[13] = qHTS assay for small molecule activators of the heat shock response signaling pathway (AID 743210; active means well fitted activation curve with a large enough effect in the signal ratio in the repeat runs, with a control signal flat, not every such curve was filed as active; the % refers to the signal ratio; further: series mostly up to about 63 µM)
In short: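 HSE-bla HeLa cells (beta-lactamase reporter under heat shock response elements) were exposed to compounds for 5 h at 37 C, then loaded with LiveBLAzer B/G FRET substrate for 2.5 h at room temperature before fluorescence reading.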

[14] = qHTS assay to identify small molecule agonists of the farnesoid-X-receptor (FXR) signaling pathway - cell viability counter screen (AID 743218); further: nearly all actives have a fitted effect of over 45% in size; further: potency means the concentration at half of the fitted maximal effect
In short: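 In GeneBLAzer FXR-UAS-bla HEK 293T cells, compounds act for 16 h at 37 C. Cell viability is then scored in the reporter wells by CellTiter-Glo, 30 min at RT, luminescence.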

[15] = qHTS assay to identify small molecule antagonists of the farnesoid-X-receptor (FXR) signaling pathway - cell viability counter screen (AID 743221; active means well fitted cell-killing curve with a large enough effect in the repeat runs, not every such curve was filed as active; further: nearly all actives have a fitted effect of over 50% in size; further: potency means the concentration at half of the fitted maximal effect)
In short: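 Cytotoxicity counter screen run in the FXR-bla reporter wells: HEK 293T cells exposed to compound with 50 uM (final) chenodeoxycholic acid for 16 h, 37 C, then viability measured by CellTiter-Glo luminescence after 30 min, room temperature.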

[16] = target: Peroxisome proliferator-activated receptor delta (Homo sapiens) (UniProt Q03181); test: qHTS assay to identify small molecule antagonists of the peroxisome proliferator-activated receptor delta (PPARd) signaling pathway (AID 743215; active means well fitted inhibition curve with a large enough effect in the signal ratio in the repeat runs, not every such curve was filed as active; the % refers to the signal ratio;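 further: cells stimulated with agonist L165041 at 300 nM final during compound exposure; series mostly up to about 62 µM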)
In short: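 Antagonist-mode beta-lactamase reporter screen: HEK293H cells with UAS-bla under PPARd control, stimulated by 300 nM L165041 (final) alongside test compound for 17 h at 37 C, then FRET fluorescence after 2 h substrate incubation.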

[17] = target: Bile acid receptor (Homo sapiens) (UniProt Q96RI1); test: qHTS assay to identify small molecule antagonists of the farnesoid-X-receptor (FXR) signaling pathway (AID 743217; active means well fitted inhibition curve with a large enough effect in the signal ratio in the repeat runs, not every such curve was filed as active; the % refers to the signal ratio)
In short: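 Beta-lactamase reporter under UAS control in HEK 293T cells; compound exposure 16 h at 37 °C in the presence of chenodeoxycholic acid (50 uM final); signal from B/G FRET substrate after 2 h at room temperature.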

[18] = target: Bile acid receptor (Homo sapiens) (UniProt Q96RI1); test: qHTS assay to identify small molecule agonists of the farnesoid-X-receptor (FXR) signaling pathway (AID 743220; active means well fitted activation curve with a large enough effect in the signal ratio in the repeat runs, not every such curve was filed as active; the % refers to the signal ratio)
In short: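 Beta-lactamase reporter under UAS control in GeneBLAzer FXR HEK 293T cells (5000/well) measured with LiveBLAzer FRET substrate after 2 h at room temperature. Compound exposure lasted 16 h at 37C.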

[19] = target: Vitamin D3 receptor (Homo sapiens) (UniProt P11473); test: qHTS assay to identify small molecule antagonists of the vitamin D receptor (VDR) signaling pathway (AID 743223; active means well fitted inhibition curve with a large enough effect in the signal ratio in the repeat runs, not every such curve was filed as active; the % refers to the signal ratio; further: potency means the concentration at half of the fitted maximal effect)
In short: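 Antagonist mode: compound added to VDR-bla cells alongside agonist 1alpha,25-dihydroxyvitamin D3 (3 nM final), incubation 16 h at 37C. Read-out is LiveBLAzer FRET fluorescence, 2 h at room temperature.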

[20] = target: Vitamin D3 receptor (Homo sapiens) (UniProt P11473); test: qHTS assay to identify small molecule agonists of the vitamin D receptor (VDR) signaling pathway (AID 743222; calls by dose curve)
In short: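 Agonist activity measured in VDR-bla reporter cells. Exposure 16 h, 37C, 5% CO2; detection by B/G FRET substrate, 2 h RT.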

Aryl hydrocarbon receptor (Homo sapiens), sequence (P35869 whole entry, looked up): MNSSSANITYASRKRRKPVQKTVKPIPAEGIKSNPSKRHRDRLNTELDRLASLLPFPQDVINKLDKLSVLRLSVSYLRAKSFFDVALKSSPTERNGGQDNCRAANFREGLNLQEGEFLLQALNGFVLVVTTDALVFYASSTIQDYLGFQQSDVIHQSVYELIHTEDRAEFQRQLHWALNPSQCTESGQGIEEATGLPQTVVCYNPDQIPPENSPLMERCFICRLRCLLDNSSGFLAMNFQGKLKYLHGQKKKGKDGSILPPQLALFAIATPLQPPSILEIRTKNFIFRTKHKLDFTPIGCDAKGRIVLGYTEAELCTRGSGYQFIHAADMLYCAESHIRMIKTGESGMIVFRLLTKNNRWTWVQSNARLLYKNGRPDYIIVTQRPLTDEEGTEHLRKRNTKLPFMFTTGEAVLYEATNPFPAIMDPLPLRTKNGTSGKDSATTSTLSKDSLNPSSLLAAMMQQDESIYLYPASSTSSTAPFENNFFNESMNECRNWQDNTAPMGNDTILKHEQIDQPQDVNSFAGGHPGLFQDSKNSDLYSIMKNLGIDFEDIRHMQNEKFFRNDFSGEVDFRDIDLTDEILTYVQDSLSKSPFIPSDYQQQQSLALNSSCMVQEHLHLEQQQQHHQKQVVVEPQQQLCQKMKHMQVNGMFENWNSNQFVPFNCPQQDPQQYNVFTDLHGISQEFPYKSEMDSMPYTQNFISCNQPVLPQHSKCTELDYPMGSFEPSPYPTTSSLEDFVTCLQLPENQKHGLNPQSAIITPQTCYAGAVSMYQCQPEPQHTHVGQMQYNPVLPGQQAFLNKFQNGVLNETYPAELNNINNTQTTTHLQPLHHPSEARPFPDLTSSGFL
Vitamin D3 receptor (Homo sapiens), sequence (P11473 whole entry, looked up): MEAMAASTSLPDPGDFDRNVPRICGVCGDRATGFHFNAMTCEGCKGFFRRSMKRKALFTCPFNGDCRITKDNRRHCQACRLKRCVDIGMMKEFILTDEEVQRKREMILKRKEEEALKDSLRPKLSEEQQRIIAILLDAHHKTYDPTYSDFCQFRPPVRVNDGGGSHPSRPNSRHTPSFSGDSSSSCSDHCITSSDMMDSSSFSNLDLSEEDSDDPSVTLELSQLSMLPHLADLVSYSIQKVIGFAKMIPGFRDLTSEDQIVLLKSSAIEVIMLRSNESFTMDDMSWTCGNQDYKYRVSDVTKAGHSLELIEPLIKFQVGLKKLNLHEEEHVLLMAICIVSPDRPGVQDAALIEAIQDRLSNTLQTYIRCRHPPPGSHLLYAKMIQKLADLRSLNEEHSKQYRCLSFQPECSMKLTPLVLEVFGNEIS
Peroxisome proliferator-activated receptor delta (Homo sapiens), sequence (Q03181 whole entry, looked up): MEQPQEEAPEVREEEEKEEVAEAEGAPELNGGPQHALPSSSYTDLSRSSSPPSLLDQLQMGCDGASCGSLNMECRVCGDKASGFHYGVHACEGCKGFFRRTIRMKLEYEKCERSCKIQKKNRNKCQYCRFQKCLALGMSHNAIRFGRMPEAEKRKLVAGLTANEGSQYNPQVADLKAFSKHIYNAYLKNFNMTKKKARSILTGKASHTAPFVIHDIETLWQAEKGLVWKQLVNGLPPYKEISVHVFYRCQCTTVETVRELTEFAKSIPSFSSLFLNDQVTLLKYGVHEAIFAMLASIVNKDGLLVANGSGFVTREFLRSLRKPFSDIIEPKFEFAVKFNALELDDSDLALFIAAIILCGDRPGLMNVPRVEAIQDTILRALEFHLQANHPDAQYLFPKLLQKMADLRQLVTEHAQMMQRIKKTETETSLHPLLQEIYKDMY
Peroxisome proliferator-activated receptor gamma (Homo sapiens), sequence (P37231 whole entry, looked up): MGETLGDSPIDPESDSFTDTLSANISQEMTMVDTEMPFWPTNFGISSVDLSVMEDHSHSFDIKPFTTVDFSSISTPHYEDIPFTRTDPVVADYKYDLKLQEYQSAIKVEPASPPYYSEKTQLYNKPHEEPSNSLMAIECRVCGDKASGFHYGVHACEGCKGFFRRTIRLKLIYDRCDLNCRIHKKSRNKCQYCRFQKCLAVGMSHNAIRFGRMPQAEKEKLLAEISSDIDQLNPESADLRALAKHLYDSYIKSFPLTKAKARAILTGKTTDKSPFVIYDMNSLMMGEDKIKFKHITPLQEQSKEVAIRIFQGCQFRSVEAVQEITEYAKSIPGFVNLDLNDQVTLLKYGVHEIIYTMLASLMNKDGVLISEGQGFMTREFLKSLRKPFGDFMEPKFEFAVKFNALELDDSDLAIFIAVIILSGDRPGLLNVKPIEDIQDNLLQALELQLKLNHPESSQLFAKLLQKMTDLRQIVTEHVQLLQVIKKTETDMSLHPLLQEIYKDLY
Bile acid receptor (Homo sapiens), sequence (Q96RI1 whole entry, looked up): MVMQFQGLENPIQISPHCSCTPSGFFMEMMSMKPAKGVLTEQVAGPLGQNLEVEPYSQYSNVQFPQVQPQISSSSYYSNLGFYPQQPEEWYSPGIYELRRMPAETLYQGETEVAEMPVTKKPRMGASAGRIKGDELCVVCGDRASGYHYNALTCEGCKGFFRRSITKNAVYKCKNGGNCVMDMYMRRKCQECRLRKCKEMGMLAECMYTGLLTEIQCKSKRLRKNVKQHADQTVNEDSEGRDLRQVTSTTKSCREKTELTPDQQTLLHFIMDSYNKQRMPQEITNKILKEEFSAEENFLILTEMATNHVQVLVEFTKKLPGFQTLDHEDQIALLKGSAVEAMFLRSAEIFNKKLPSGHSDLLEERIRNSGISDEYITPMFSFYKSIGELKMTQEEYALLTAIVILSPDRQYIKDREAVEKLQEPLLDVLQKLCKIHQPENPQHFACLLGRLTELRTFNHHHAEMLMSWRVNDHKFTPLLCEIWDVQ

SMILES: O=C1C=CC(=O)N1c1ccc(Cc2ccc(N3C(=O)C=CC3=O)cc2)cc1
- Potency [1]: 9.69 µM (active)
- Potency [2]: inactive
- Potency [3]: 13.8 µM (active)
- Potency [4]: 17.2 µM (active)
- Potency [5]: 17.4 µM (active)
- Potency [6]: 38.9 µM (active)
- Potency [7]: inactive
- Potency [8]: 34.7 µM (active)

SMILES: CC(NN)c1ccccc1 (stereo not drawn)
- Potency [1]: inactive
- Potency [9]: inactive
- Potency [10]: inactive
- Potency [11]: inactive
- Potency [3]: inactive
- Potency [12]: inactive
- Potency [4]: inactive
- Potency [5]: inactive
- Potency [13]: inactive
- Potency [6]: inactive
- Potency [8]: inactive
- Potency [14]: inactive
- Potency [15]: inactive

SMILES: COc1cc(/C=C/C(=O)O[C@H]2CC[C@]34C[C@]35CC[C@]3(C)[C@@H]([C@H](C)CCC=C(C)C)CC[C@@]3(C)[C@@H]5CC[C@H]4C2(C)C)ccc1O
- Potency [1]: inactive
- Potency [9]: inactive
- Potency [10]: inactive
- Potency [11]: inactive
- Potency [3]: inactive
- Potency [5]: inactive
- Potency [6]: inactive
- Potency [7]: inactive
- Potency [8]: inactive
- Potency [16]: inactive
- Potency [17]: inactive
- Potency [14]: inactive
- Potency [18]: inactive
- Potency [15]: inactive
- Potency [19]: inactive

SMILES: Nc1ccccc1O
- Potency [1]: 67.7 µM (active)
- Potency [2]: 21.4 µM (active)
- Potency [3]: inactive
- Potency [13]: inactive
- Potency [6]: inactive
- Potency [7]: inactive
- Potency [8]: inactive
- Potency [16]: inactive
- Potency [17]: inactive
- Potency [14]: inactive
- Potency [18]: inactive
- Potency [20]: inactive
- Potency [19]: inactive

SMILES: ON=C1CCCC1
- Potency [1]: inactive
- Potency [9]: inactive
- Potency [10]: inactive
- Potency [11]: inactive
- Potency [3]: inactive
- Potency [12]: inactive
- Potency [4]: inactive
- Potency [13]: inactive
- Potency [6]: inactive
- Potency [7]: inactive
- Potency [8]: inactive
- Potency [16]: inactive
- Potency [17]: inactive
- Potency [14]: inactive
- Potency [18]: inactive
- Potency [15]: inactive
- Potency [20]: inactive
- Potency [19]: inactive

SMILES: Cc1cc(O)c(C(C)(C)C)cc1Sc1cc(C(C)(C)C)c(O)cc1C
- Potency [1]: 30.6 µM (active)
- Potency [2]: inactive
- Potency [3]: 10.9 µM (active)
- Potency [4]: 7.68 µM (active)
- Potency [5]: 10.9 µM (active)
- Potency [6]: 3.88 µM (active)
- Potency [8]: 3.46 µM (active)
- Potency [14]: 8.69 µM (active)
- Potency [15]: 9.75 µM (active)

SMILES: CCCCCCCCCCCCCCCCCC[N+](C)(C)Cc1ccccc1
- Potency [1]: 49 µM (active)
- Potency [2]: inactive
- Potency [3]: 44.1 µM (active)
- Potency [4]: 19.5 µM (active)
- Potency [5]: 27.8 µM (active)
- Potency [6]: 11.1 µM (active)
- Potency [8]: 13.9 µM (active)
- Potency [14]: 19.7 µM (active)
- Potency [15]: 27.8 µM (active)

SMILES: CCOC(=O)O[C@H](C)OC(=O)c1ccc2c(c1)cc(C(=O)NC1CCN(C(C)C)CC1)n2Cc1cc(-c2ccc(Cl)s2)on1
- Potency [1]: 18.1 µM (active)
- Potency [2]: inactive
- Potency [3]: 10.2 µM (active)
- Potency [4]: 22.7 µM (active)
- Potency [5]: 22.9 µM (active)
- Potency [6]: 8.14 µM (active)
- Potency [8]: 18.2 µM (active)
- Potency [14]: 16.2 µM (active)
- Potency [19]: 16.2 µM (active)

SMILES: Oc1ccc(C2(c3ccc(O)cc3)CC3CC2C2CCCC32)cc1 (stereo not drawn)
- Potency [1]: 33 µM (active)
- Potency [2]: inactive
- Potency [3]: 26.5 µM (active)
- Potency [4]: 58.7 µM (active)
- Potency [6]: 14.9 µM (active)
- Potency [8]: 23.6 µM (active)
- Potency [14]: 18.7 µM (active)

SMILES: CNc1ccc(O)cc1
- Potency [1]: 19.3 µM (active)
- Potency [2]: 61 µM (active)
- Potency [3]: 43.6 µM (active)
- Potency [6]: 38.8 µM (active)
- Potency [8]: 43.6 µM (active)
- Potency [15]: inactive

SMILES: O=C(NO)C1(NS(=O)(=O)c2ccc(Oc3ccc(F)cc3)cc2)CCOCC1
- Potency [1]: inactive
- Potency [9]: inactive
- Potency [10]: inactive
- Potency [11]: inactive
- Potency [3]: inactive
- Potency [4]: inactive
- Potency [5]: inactive
- Potency [13]: inactive
- Potency [6]: inactive
- Potency [7]: inactive
- Potency [8]: inactive
- Potency [16]: inactive
- Potency [14]: inactive
- Potency [15]: inactive
- Potency [19]: inactive

SMILES: Cc1ccc(O)c(C(C)(C)C)c1
- Potency [1]: 17.2 µM (active) and inactive
- Potency [9]: 61 µM (active) and inactive
- Potency [10]: inactive
- Potency [11]: inactive
- Potency [3]: inactive
- Potency [4]: 30.6 µM (active) and inactive
- Potency [5]: 24.5 µM (active) and inactive
- Potency [13]: inactive
- Potency [6]: 21.8 µM (active) and inactive
- Potency [7]: inactive
- Potency [8]: 27.5 µM (active)
- Potency [16]: inactive
- Potency [14]: 24.5 µM (active) and inactive
- Potency [15]: 43.6 µM (active)
- Potency [20]: inactive
- Potency [19]: 13.8 µM (active)
